From PubChem BioAssay AID1159554 (Broad Institute, 2015)
“And” between values parts separate entries of the source, which are not always exact repeats. Equal entries are not always repeated. Screen size: about 94,000 compounds; about 2,100 (2.2%) were called active. Cut-off read from the data, not from the text of the source: active = activity change below about -80%; inconclusive = no clear call, values can overlap the other calls; inactive = above that. This excerpt belongs to a sample that is enriched for actives. Some compounds were tested as several samples or in several runs, with calls that do not always agree.

assay: P. falciparum Dd2 growth inhibitors, primary screen, SYBR Green fluorescence, single dose replicates (AID 1159554); details: 72 h, at 10 µM, stronger effect = lower value

Activity change, active:
C/C=C/c1ccccc1[C@@H]1[C@@H](CO)N(S(=O)(=O)c2cccc(F)c2)[C@H]1C#N -88%
COc1ccc(S(=O)(=O)Nc2ccc3c(c2)CC(=O)N([C@@H](C)CO)C[C@@H](C)[C@@H](CN(C)Cc2ccc(C(=O)Nc4ccccc4N)cc2)O3)cc1 -80.3%
COc1ccccc1-c1ccc2c(c1)O[C@H](CN(C)S(=O)(=O)c1ccc(C)cc1)[C@@H](C)CN([C@H](C)CO)S2(=O)=O -80.6%
O=C(C1CCCCC1)N1[C@H](CO)[C@@H](c2ccccc2)C12CN(Cc1cccc(Cl)c1)C2 -90.7%
Cc1ccc(S(=O)(=O)N(C)C[C@H]2OCCCC[C@H](C)Oc3ccc(NC(=O)Cc4ccccc4)cc3C(=O)N([C@@H](C)CO)C[C@@H]2C)cc1 -81.9%
COc1ccc(NC(=O)Nc2ccc3c(c2)C(=O)N([C@H](C)CO)C[C@@H](C)[C@H](CN(C)Cc2ccc(Cl)c(Cl)c2)OCCCC[C@@H](C)O3)cc1 -83.8%
CC(C)CC#Cc1ccc2c(c1)O[C@H](CN(C)Cc1ccccc1F)[C@@H](C)CN([C@@H](C)CO)S2(=O)=O -84.7%

Activity change, inactive:
CC(=O)N1[C@H](CN(C)S(=O)(=O)c2ccccc2)[C@H](c2ccccc2)[C@@H]1CO 4.68%
C[C@@H]1CN([C@@H](C)CO)C(=O)Cc2cc(NC(=O)C3CCCCC3)ccc2O[C@@H]1CN(C)Cc1ccc(-c2ccccc2)cc1 -20.2%
COc1ccc2c3c([nH]c2c1)[C@H](CO)N(Cc1nccs1)CC31CCN(Cc2cccnc2)CC1 -58.7%
Cc1ccc(S(=O)(=O)Nc2ccc3c(c2)C(=O)N([C@H](C)CO)C[C@H](C)[C@@H](CN(C)S(=O)(=O)c2cn(C)cn2)OCCCC[C@H](C)O3)cc1 -12.5%
CO[C@H]1CN(C)C(=O)c2cc(NC(=O)C3CC3)ccc2OC[C@H](C)N(CC2CCCC2)C[C@@H]1C -38.7%
C[C@@H]1CCCCO[C@@H](CN(C)S(C)(=O)=O)[C@H](C)CN([C@@H](C)CO)C(=O)c2cc(NC(=O)Nc3ccc4c(c3)OCO4)ccc2O1 33.8%
O=C(CC1CC1)N[C@@H]1C[C@@H]2O[C@H](CO)CC[C@@H]2O[C@@H]1CCc1ccc(C#Cc2ccccc2)cc1 -36.1%
COc1cccc(C#Cc2cnc3c(c2)C(=O)N([C@@H](C)CO)C[C@H](C)[C@@H](CN(C)C(=O)C2CCC2)O3)c1 -74.6%
CCCNC(=O)[C@@H]1[C@@H](CO)[C@@H]2Cn3c(ccc(-c4cccc(OC)c4)c3=O)[C@H]1N2C(=O)NCCC 8.98%
CC(C)NC(=O)Nc1ccc2c(c1)C(=O)N([C@H](C)CO)C[C@H](C)[C@@H](CN(C)CC1CCCCC1)OCCCC[C@@H](C)O2 -13.3%
CNC(=O)C[C@@H]1CC[C@@H]2[C@H](COC[C@@H](O)CN2S(=O)(=O)c2ccccc2Cl)O1 24.5%
COc1ccc(S(=O)(=O)Nc2ccc3c(c2)CC(=O)N([C@@H](C)CO)C[C@H](C)[C@@H](CN(C)Cc2ccc(C(=O)O)cc2)O3)cc1 22.3%
CC(C)NC(=O)Nc1ccc2c(c1)C(=O)N([C@@H](C)CO)C[C@@H](C)[C@@H](CN(C)C(=O)Nc1ccc(C(F)(F)F)cc1)OCCCC[C@H](C)O2 -63.3%
COc1ccc(S(=O)(=O)N(C)C[C@@H]2Oc3c(NC(=O)NC(C)C)cccc3C(=O)N([C@@H](C)CO)C[C@@H]2C)cc1 -6.46%
CO[C@@H]1CN(C)C(=O)c2cc(NS(=O)(=O)c3ccccc3)ccc2OC[C@@H](C)N(C(=O)NC(C)C)C[C@@H]1C 20.8%
O=C1CN(Cc2ccc(F)cc2)C[C@H]2[C@@H](c3ccc(Br)cc3)[C@H](CO)N12 -35.6%
C[C@@H]1CN([C@@H](C)CO)C(=O)c2c(c3ccccc3n2C)-c2ccccc2CO[C@@H]1CN(C)S(=O)(=O)CC(F)(F)F 20.5%
COc1ccc(NC(=O)N[C@@H]2CC[C@H](CCn3cc(-c4ccc(OC)cc4)nn3)O[C@@H]2CO)cc1 -56.9%
CCC(=O)N(C)C[C@H]1Oc2ncc(C#CC(C)C)cc2C(=O)N([C@@H](C)CO)C[C@H]1C 34.1%
O=C(Cc1ccncc1)N1C[C@@H]2N[C@H](C1)C2c1ccc(-c2ccc(F)cc2)cc1 (some centres not stated) -75.3%
CC(C)C#Cc1ccc([C@H]2[C@@H](CO)N3C(=O)CN(C(=O)Cc4ccccc4)C[C@H]23)cc1 -68.7%
C[C@@H]1CN([C@@H](C)CO)S(=O)(=O)c2ccc(C#CC(C)(C)O)cc2O[C@H]1CN(C)C(=O)CN(C)C 31.6%
CCC(=O)Nc1ccc2c(c1)C(=O)N(C)C[C@@H](OC)[C@@H](C)CN(Cc1ccccc1F)[C@H](C)CO2 -23.2%
N#Cc1cccc(-c2ccc(C3[C@H]4CNC[C@@H]3N4S(=O)(=O)c3ccc(-c4ccccc4)cc3)cc2)c1 (some centres not stated) 14.1% and -40.8%
O=C(Nc1ccccc1F)N1C[C@H]2[C@@H](c3ccccc31)[C@@H](CO)N2C(=O)Cc1cccnc1 13.8%
COc1ccc2c3c([nH]c2c1)[C@H](CO)N(C(=O)Nc1ccc(F)cc1)CC31CCN(C(=O)Nc2c(C)noc2C)CC1 -35.3%
CN1c2ccc(C3=CCCCC3)cc2[C@@H]2[C@@H](CCN2C(=O)Nc2cc(F)ccc2F)[C@@H]1CO -41.1%
COc1ccc(-c2ccc([C@@H]3[C@@H](C#N)N(C(=O)C4CCCCC4)[C@H]3CO)cc2)cc1 -30.1%
CN1c2ccc(C#Cc3ccccc3F)cc2[C@@H]2[C@@H](CCN2C(=O)Cc2cccnc2)[C@H]1CO -26.2%
CC(C)C#Cc1ccc2c(c1)O[C@@H](CN(C)C(=O)C1CC1)[C@H](C)CN([C@H](C)CO)S2(=O)=O -27.6%
O=C(Nc1ccccc1)N[C@@H]1CC[C@H](CCn2cc(-c3ccccc3F)nn2)O[C@@H]1CO -68%
O=C(C[C@H]1C[C@@H]2c3cc(NC(=O)C4CCC4)ccc3O[C@@H]2[C@H](CO)O1)NC1CCCCC1 12%
COc1ccc(-c2ccc3c(c2)O[C@H](CN(C)Cc2ccccc2C(=O)O)[C@H](C)CN([C@@H](C)CO)S3(=O)=O)cc1 -14.1%
COc1ccc2c3c([nH]c2c1)[C@@H](CO)N(C(=O)c1ccc(F)cc1)CC31CCN(C(=O)Nc2ccc(F)cc2)CC1 -75.4%

Activity change, -91.7% (active) and -72.1% (inactive):
c1ccc(-c2ccc(C3[C@@H]4CN(Cc5cccnc5)C[C@H]3N4)cc2)cc1 (some centres not stated)
